Measurements: ChEMBL document CHEMBL3988442, “University of Dundee, Small-Polar-MMV Screening Library” (2021)
For some assays here: Potency and affinity values are given separately.

Columns and labels:
Parameters in all cases: scale not given: direction of the effect not stated beside the values
[1] = target: T1, Aspartate--tRNA(Asp/Asn) ligase (Mycobacterium tuberculosis (strain ATCC 25618 / H37Rv)) (UniProt P9WFW3); test: Assay for Asp RNA synthetase-1 from Mycobacterium tuberculosis; format: functional; conditions: 30 µM; note: in the data most compounds retested in dose-response had high values
T1 sequence (whole entry): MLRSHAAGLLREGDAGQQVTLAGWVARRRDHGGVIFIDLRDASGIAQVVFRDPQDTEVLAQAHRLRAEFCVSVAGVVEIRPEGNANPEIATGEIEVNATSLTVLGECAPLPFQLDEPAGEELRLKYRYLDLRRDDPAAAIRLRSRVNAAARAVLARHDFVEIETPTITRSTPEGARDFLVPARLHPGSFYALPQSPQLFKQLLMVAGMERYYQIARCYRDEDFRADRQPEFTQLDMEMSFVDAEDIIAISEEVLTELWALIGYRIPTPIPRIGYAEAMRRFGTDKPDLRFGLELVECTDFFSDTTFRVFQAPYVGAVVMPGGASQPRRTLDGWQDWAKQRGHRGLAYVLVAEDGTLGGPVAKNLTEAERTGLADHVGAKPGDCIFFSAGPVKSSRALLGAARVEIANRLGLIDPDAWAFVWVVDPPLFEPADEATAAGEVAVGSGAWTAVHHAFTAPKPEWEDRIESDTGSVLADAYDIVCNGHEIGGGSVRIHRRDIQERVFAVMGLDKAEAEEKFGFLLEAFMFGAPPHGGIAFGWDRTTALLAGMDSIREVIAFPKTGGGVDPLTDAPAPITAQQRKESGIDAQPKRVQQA

[2] = target: Protein translocase subunit SecA (Escherichia coli (strain K12)) (UniProt P10408); test: Assay to Identify E. coli SecA ATPase Inhibitors; format: functional; conditions: 30 µM
[3] = target: T2, Ubiquitin-activating enzyme e1, putative (Leishmania donovani (strain BPK282A1)) (UniProt E9BSI1); test: Leishmania donovani Ubiquitin Activating Enzyme (LdE1); format: functional; conditions: 30 µM
T2 sequence (whole entry): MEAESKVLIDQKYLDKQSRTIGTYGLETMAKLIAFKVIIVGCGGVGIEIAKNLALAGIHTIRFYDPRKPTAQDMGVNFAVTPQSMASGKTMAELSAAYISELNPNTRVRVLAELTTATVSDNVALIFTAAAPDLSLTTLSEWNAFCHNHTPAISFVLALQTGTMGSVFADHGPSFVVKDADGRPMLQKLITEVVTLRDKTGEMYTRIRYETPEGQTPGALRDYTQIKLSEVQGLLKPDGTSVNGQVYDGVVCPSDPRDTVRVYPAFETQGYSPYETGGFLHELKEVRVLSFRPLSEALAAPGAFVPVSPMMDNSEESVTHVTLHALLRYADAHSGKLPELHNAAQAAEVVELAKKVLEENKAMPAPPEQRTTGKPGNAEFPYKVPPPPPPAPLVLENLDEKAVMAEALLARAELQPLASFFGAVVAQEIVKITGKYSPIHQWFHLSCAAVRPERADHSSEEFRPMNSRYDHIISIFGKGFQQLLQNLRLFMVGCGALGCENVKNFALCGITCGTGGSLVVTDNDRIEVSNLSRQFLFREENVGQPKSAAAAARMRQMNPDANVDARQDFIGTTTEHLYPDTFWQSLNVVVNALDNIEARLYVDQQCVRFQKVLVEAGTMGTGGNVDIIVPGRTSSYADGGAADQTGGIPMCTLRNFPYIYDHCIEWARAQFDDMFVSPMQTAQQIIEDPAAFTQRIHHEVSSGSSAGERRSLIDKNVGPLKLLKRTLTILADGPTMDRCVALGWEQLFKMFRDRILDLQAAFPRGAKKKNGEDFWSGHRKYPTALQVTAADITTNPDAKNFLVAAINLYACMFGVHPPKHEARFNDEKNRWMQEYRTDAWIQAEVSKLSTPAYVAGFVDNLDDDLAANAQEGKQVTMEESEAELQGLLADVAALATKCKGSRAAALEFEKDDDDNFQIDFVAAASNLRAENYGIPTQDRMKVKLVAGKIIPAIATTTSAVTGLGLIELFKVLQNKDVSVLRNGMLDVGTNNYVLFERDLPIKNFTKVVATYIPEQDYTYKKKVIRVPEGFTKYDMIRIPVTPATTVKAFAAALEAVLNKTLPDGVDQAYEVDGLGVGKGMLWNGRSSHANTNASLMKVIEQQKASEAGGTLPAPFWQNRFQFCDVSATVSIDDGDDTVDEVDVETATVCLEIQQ

[4] = target: Sialic acid-binding Ig-like lectin 9 (Homo sapiens) (UniProt Q9Y336); test: Hs-Siglec9 ALPHAscreen SOP 20170721; conditions: 10 µM
Trypanosoma cruzi = test: Trypanosoma cruzi phosphomannomutase and mannose-1-phosphate guanylyltransferase assay; format: functional; conditions: 10 µM
[5] = target: T3, Arginase-2, mitochondrial (Homo sapiens) (UniProt P78540); test: in vitro enzyme assay to detect the production of urea directly proportional to the activity of Arginase II; format: functional; conditions: 33.3 µM; note: in the data most compounds retested in dose-response had high values
T3 sequence (whole entry): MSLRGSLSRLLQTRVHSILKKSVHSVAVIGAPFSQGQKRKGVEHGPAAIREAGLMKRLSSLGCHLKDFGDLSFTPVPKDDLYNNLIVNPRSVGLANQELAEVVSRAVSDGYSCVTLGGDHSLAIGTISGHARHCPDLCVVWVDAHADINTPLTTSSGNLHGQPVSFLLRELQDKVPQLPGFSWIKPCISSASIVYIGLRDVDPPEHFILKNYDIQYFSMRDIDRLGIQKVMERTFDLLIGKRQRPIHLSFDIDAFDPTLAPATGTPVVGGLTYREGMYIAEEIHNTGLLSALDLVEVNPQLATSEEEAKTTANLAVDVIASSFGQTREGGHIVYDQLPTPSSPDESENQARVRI

[6] = target: T4, Proteasome subunit beta (Trypanosoma cruzi) (UniProt O96673); test: Trypanosoma cruzi proteasome chymotrypsin-like activity (TcProtChymo) assay.; note: in the data most compounds retested in dose-response had high values; format: functional; conditions: 9.37 µM
T4 sequence (whole entry): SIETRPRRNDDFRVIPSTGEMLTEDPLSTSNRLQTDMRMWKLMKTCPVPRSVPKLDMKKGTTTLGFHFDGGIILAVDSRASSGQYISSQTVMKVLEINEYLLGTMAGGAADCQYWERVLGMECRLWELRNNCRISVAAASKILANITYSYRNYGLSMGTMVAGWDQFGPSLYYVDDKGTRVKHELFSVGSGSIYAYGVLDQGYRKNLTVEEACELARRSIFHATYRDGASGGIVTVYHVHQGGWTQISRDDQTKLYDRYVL

Homo sapiens = species: Homo sapiens; test: To identify inhibition of the IFN signalling (Jak-Stat) pathway via expression of an eGFP reporter gene under the control of an IFN-stimulated response element (ISRE) containing MxA promoter.; format: functional; conditions: 30 µM
[7] = target: Shiga toxin 2 (Escherichia coli O157:H7) (UniProt P09385+P09386); test: E. coli 0.157:H7 Shiga Toxin SOP - stx2 screening assay; format: functional; conditions: 30 µM
[8] = target: T5, Tyrosyl-tRNA synthetase, putative (Trypanosoma cruzi (strain CL Brener)) (UniProt Q4DSP6); test: Trypanosoma cruzi tyrosyl tRNA synthetase (TcYRS) _High Tyrosine SOP; format: functional; conditions: 30 µM; note: in the data most compounds retested in dose-response had high values
T5 sequence (whole entry): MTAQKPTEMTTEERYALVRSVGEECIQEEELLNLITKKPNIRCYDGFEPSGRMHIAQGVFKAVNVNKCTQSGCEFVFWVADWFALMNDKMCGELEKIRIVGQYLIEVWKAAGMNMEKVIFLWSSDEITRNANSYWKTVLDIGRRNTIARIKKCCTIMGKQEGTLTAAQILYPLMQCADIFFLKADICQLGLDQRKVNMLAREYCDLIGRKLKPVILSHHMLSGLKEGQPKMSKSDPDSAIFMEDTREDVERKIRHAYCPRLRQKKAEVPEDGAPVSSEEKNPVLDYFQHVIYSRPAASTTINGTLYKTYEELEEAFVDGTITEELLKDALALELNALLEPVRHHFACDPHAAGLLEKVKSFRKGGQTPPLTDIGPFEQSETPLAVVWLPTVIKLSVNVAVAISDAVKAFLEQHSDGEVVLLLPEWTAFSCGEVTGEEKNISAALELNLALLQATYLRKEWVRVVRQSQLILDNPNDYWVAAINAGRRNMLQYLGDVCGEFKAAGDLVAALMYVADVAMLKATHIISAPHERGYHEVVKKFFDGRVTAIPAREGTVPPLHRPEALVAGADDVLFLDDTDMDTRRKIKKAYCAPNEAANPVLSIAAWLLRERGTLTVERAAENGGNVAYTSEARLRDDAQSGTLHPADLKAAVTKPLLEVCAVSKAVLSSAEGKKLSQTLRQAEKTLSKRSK

[9] = target: T5, Tyrosyl-tRNA synthetase, putative (Trypanosoma cruzi (strain CL Brener)); test: Trypanosoma cruzi tyrosyl tRNA synthetase (TcYRS) SOP; format: functional; conditions: 30 µM
[10] = target: Chromo domain-containing protein 1 (Saccharomyces cerevisiae (strain ATCC 204508 / S288c) (Baker's yeast)) (UniProt P32657); test: ScCHD-1 Enzyme Inhibition Assay; format: functional; conditions: 30 µM; note: in the data most compounds retested in dose-response had high values
Chain of Chromo domain-containing protein 1 (Saccharomyces cerevisiae (strain ATCC 204508 / S288c) (Baker's yeast)) (P32657 whole entry, the tested form may be a part): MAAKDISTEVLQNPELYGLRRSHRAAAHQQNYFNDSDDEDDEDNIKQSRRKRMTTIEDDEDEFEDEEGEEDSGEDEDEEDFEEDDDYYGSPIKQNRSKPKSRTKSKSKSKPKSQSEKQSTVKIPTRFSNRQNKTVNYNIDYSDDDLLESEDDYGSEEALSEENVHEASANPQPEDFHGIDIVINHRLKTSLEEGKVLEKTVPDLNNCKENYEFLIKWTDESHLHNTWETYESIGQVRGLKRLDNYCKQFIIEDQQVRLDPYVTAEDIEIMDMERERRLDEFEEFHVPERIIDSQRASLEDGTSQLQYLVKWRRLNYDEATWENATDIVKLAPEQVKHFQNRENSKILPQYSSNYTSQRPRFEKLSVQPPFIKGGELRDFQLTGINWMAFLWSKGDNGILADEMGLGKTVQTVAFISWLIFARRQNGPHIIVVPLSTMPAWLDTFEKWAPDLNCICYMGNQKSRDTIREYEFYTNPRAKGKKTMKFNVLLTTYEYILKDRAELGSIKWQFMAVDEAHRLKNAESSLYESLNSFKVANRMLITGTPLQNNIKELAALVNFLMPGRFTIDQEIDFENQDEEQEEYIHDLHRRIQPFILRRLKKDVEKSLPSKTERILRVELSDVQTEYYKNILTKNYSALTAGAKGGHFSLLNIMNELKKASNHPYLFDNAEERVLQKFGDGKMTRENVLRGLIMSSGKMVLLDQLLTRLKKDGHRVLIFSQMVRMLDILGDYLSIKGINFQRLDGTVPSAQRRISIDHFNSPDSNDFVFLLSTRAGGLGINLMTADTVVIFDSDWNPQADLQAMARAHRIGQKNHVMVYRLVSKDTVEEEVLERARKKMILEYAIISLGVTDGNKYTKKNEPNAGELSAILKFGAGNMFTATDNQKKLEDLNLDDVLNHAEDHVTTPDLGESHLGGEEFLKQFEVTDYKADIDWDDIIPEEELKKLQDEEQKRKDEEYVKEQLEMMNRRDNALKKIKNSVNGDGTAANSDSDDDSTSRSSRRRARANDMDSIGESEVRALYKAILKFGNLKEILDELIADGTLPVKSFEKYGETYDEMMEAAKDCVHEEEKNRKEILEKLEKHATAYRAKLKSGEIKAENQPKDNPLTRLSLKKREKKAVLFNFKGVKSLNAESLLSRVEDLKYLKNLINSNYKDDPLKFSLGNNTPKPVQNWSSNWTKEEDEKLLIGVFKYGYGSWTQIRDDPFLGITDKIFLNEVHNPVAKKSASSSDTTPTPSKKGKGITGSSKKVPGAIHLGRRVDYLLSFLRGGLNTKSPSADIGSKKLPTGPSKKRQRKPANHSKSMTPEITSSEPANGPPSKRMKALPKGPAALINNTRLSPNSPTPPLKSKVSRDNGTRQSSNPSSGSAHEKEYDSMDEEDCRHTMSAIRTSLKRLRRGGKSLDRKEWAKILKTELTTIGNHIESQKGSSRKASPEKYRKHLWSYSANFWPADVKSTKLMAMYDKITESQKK

Chain of Sialic acid-binding Ig-like lectin 9 (Homo sapiens) (Q9Y336 whole entry): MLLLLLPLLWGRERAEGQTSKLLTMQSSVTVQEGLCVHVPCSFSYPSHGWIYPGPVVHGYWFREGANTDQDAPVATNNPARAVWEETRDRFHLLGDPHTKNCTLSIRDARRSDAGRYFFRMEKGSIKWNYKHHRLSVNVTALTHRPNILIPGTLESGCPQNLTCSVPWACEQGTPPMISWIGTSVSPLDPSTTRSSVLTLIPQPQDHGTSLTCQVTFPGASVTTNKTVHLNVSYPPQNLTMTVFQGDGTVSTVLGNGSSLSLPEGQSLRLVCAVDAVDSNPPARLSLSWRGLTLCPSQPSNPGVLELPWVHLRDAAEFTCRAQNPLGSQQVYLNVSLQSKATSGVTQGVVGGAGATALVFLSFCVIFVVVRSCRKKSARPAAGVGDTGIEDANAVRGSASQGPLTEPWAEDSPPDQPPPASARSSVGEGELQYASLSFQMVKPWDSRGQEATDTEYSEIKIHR
Chain of Protein translocase subunit SecA (Escherichia coli (strain K12)) (P10408 whole entry): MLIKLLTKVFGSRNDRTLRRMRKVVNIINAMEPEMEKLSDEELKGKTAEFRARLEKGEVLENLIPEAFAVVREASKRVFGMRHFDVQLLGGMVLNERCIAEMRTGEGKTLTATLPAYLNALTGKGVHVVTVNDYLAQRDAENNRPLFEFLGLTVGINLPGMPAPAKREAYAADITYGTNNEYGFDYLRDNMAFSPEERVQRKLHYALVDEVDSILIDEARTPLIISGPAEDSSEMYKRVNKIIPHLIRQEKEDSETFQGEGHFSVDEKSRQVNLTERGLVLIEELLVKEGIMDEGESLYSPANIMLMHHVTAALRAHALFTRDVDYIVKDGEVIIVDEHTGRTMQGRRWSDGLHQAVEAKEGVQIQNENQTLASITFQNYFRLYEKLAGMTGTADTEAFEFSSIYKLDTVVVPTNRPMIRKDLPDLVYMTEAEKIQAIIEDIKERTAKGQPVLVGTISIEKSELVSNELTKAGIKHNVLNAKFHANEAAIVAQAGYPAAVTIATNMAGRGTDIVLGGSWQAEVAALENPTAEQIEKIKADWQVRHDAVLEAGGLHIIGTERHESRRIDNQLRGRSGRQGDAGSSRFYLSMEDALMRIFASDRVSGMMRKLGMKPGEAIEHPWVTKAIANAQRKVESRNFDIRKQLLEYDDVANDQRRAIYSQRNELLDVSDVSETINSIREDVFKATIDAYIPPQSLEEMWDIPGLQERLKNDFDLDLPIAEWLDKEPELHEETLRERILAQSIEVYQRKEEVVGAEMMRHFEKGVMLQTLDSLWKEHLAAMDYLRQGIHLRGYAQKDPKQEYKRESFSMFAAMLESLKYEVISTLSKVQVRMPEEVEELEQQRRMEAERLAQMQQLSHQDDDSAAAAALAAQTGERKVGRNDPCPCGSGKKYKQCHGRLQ

CCC(=O)NCc1cc(Br)ccc1OC(F)F
Percent Effect [1]: 0.885%

CN1CCC2(CC1)C(=O)N(CC1CC1)c1ccccc12
Percent Effect [2]: -2.83% | Percent Effect [3]: 9.09% | Percent Effect [1]: -2.3% | Percent Effect [4]: -0.296% | Percent Effect (Trypanosoma cruzi): -1.69% | Percent Effect [5]: 3.65% | Percent Effect [6]: 1.12% | Percent Effect (Homo sapiens): 2.83% | Percent Effect [7]: 4.66% | Percent Effect [8]: -0.966% | Percent Effect [9]: 0% | Percent Effect [10]: -9.03%

c1cnc(N2CCC3(CCN(CC4CCOC4)C3)CC2)nc1 (stereo not given)
Percent Effect [2]: -3.76% | Percent Effect [3]: 6.49% | Percent Effect [1]: 8.74% | Percent Effect [4]: -2.65% | Percent Effect (Trypanosoma cruzi): -2.63% | Percent Effect [5]: 0.405% | Percent Effect [6]: 10.2% | Percent Effect (Homo sapiens): 0.479% | Percent Effect [7]: -3.12% | Percent Effect [8]: 2.63% | Percent Effect [9]: 7.69% | Percent Effect [10]: -4.21%

O=C1CO[C@@H]2CN(Cc3cccs3)C[C@H]2N1Cc1ccncc1
Percent Effect [2]: -2.47% | Percent Effect [3]: 14.3% | Percent Effect [1]: 9.56% | Percent Effect [4]: -8.26% | Percent Effect (Trypanosoma cruzi): -2.63% | Percent Effect [5]: 10.9% | Percent Effect [6]: 21.8% | Percent Effect (Homo sapiens): -2.63% | Percent Effect [7]: -17.5% | Percent Effect [8]: 12.1% | Percent Effect [9]: 10.3% | Percent Effect [10]: 3.61%

Cc1nc(CN2CCO[C@H]3[C@@H](OCc4ccccn4)CC[C@@H]32)cs1
Percent Effect [2]: -6.18% | Percent Effect [3]: 9.09% | Percent Effect [1]: 3.07% | Percent Effect [4]: -6.32% | Percent Effect (Trypanosoma cruzi): -3.6% | Percent Effect [5]: -2.43% | Percent Effect [6]: 10.2% | Percent Effect (Homo sapiens): 4.6% | Percent Effect [7]: -1.17% | Percent Effect [8]: 4.74% | Percent Effect [9]: 7.69% | Percent Effect [10]: -4.92%

CN1CCN(Cc2ccoc2)Cc2cccnc21
Percent Effect [2]: -4.57% | Percent Effect [3]: -14.3% | Percent Effect [1]: 3.07% | Percent Effect [4]: -3.94% | Percent Effect (Trypanosoma cruzi): -5.16% | Percent Effect [5]: 4.45% | Percent Effect [6]: -0.265% | Percent Effect (Homo sapiens): 0.714% | Percent Effect [7]: -8.68% | Percent Effect [8]: 5.79% | Percent Effect [9]: -15.4% | Percent Effect [10]: 3.94%

C[C@H]1C(=O)NC[C@H]2CN(Cc3ccccc3)C[C@H]21
Percent Effect [2]: -1.35% | Percent Effect [3]: -1.3% | Percent Effect [1]: 0.819% | Percent Effect [4]: -0.437% | Percent Effect (Trypanosoma cruzi): 1.5% | Percent Effect [5]: -0.457% | Percent Effect [6]: -1.12% | Percent Effect (Homo sapiens): 13.9% | Percent Effect [7]: 5.59% | Percent Effect [8]: 4.83% | Percent Effect [9]: 0% | Percent Effect [10]: 0.883%

NC(=O)CN1CCCN(C(=O)Cc2ccc3c(c2)OCO3)CC1
Percent Effect [2]: -0.196% | Percent Effect [3]: 5.33% | Percent Effect [1]: -1.81% | Percent Effect [4]: 2.43% | Percent Effect (Trypanosoma cruzi): -7.43% | Percent Effect [5]: 3.55% | Percent Effect [6]: 3.48% | Percent Effect (Homo sapiens): 12% | Percent Effect [7]: -21.4% | Percent Effect [8]: 3.68% | Percent Effect [9]: 10.3% | Percent Effect [10]: -7.19%

CCn1nc(C)c(CNC(=O)c2cn(CCC3CCCCN3)nn2)c1C (stereo not given)
Percent Effect [1]: 0.0575%

Cc1nn(C)c(N(C)C)c1CNC(C)Cc1c(F)cccc1F (stereo not given)
Percent Effect [2]: -1.71% | Percent Effect [3]: 26% | Percent Effect [1]: 3.29% | Percent Effect [4]: 10.5% | Percent Effect (Trypanosoma cruzi): 4.85% | Percent Effect [5]: 5.12% | Percent Effect [6]: 7.89% | Percent Effect (Homo sapiens): 5.28% | Percent Effect [7]: -17.2% | Percent Effect [8]: 6.86% | Percent Effect [9]: 23.5% | Percent Effect [10]: -9.67%

COCCN1CCN(Cc2ccncc2)[C@H]2CS(=O)(=O)C[C@H]21
Percent Effect [2]: -10.2% | Percent Effect [3]: 10.8% | Percent Effect [1]: -1.29% | Percent Effect [4]: 17.6% | Percent Effect (Trypanosoma cruzi): 6.3% | Percent Effect [5]: 16.4% | Percent Effect [6]: 5.99% | Percent Effect (Homo sapiens): 6.91% | Percent Effect [7]: 11.1% | Percent Effect [8]: 4.79% | Percent Effect [9]: 14.6% | Percent Effect [10]: -4.57%
